Coupling enz: inhibits coupling enzyme system, counter-screen for aldolase hits | coupling enzyme system counterscreen, AmpLite Red fluorescence | activity change, negative = inhibition, % at 58.2 µM, hits read low | hit rate 0.67% among 290,000; in the data active = activity change below about -30%
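First, compound is pin-transferred into glyceraldehyde-3-phosphate coupling-enzyme reagent at 57.5 uM final and held 10 min at RT. Next, substrate, coupling system and AmpLite Red are added. After 20 min RT, fluorescence (525/598 nm) is read.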
RORgamma inh: blocks mouse ROR gamma transcriptional activity | Drosophila S2 Gal4-RORgamma UAS-luciferase reporter, 20 h | Potency, µM (doses to about 53.6 µM), inactives show at the highest dose activity change, negative = inhibition, hits mostly inhibitors | hit rate 5.4% among 310,000 | AID 2551 | P51450; also: potency is read from the fitted curve at half-maximal effect; nearly all actives have a fitted effect of over 60% in size
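Stably transfected Drosophila Schneider cells are the test system, with ROR gamma fused to Gal4 and luciferase under UAS control; luminescence is read after 20 hr of 700 uM copper sulfate induction at ambient temperature.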
GALK inhibitor: inhibitors of human galactokinase; P51570; Purified GALK, Kinase-Glo residual ATP luminescence; Potency, µM (titrated, usually from 57.5 µM), without a hit: top-dose activity change, negative = inhibition, hits mostly inhibitors; hit rate 0.007% among 270,000; also: potency is read from the fitted curve at half-maximal effect
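Compounds were pin-transferred into ATP buffer (35 uM final), then GALK plus galactose (5 nM, 100 uM final) was added. After 1 h at room temperature, Kinase-Glo Plus was added and luminescence read after 10 min.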
Gal4-VP16 FLuc: counter-screen for ROR gamma inhibitors: Gal4-VP16 reporter | AID 2546 | Drosophila S2 Gal4-VP16 UAS-luciferase, luminescence, 20 h | Potency, µM (top dose mostly 53.6 µM), for the others: at the top dose activity, negative = inhibition, hits mostly inhibitors | hit rate 3.5% among 310,000;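 also: Gal4-VP16 expression switched on by copper sulfate through the metallothionein promoter; potency is read from the fitted curve at half-maximal effect; nearly all actives have a fitted effect of over 50% in size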
TrxR1 substrate: is turned over as a substrate by rat TrxR1; hit rate 0.01% among 390,000; purified TrxR1 substrate turnover, NADPH consumption readout; Potency, µM (highest dose often 114 µM), for the others: at the highest dose activity change, negative = substrate turnover; O89049; also: potency is read from the fitted curve at half-maximal effect; nearly all actives have a fitted effect of over 50% in size
Target sequence (O89049 whole entry, looked up): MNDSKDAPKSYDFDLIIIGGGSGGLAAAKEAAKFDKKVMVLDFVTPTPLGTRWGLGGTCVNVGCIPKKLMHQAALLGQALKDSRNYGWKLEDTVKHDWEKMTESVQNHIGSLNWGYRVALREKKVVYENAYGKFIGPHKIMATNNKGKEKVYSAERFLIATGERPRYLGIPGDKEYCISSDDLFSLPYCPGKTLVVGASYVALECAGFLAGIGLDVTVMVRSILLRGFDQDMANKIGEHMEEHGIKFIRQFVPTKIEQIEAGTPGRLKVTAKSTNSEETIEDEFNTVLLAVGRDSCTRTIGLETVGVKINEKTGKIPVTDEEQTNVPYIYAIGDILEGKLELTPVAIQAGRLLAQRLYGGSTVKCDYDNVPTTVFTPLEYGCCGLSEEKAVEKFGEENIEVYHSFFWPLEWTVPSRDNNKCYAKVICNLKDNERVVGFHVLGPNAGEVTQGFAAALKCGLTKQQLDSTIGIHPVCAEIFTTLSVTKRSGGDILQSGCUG
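Rat TrxR1, dispensed at 90 nM, was prereduced with 400 uM NADPH (final) for 5 min at ~22 deg C, then incubated with compound 15 min before 400 uM selenite. A first-read NADPH fluorescence drop versus no-compound background flagged substrates.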
rTrxR1 inhibitor: rat TrxR1 inhibition | O89049 | AID 588453 | hit rate 1% among 390,000 | recombinant rTrxR1, NADPH fluorescence consumption, selenite substrate | Potency, µM (top dose mostly 114 µM), for the others: at the top dose activity change, negative = inhibition, most hits filed as inhibitors; also: potency is read from the fitted curve at half-maximal effect; nearly all actives have a fitted effect of over 65% in size
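Rat TrxR1 (90 nM in the dispensed reagent) was pre-reduced with 400 uM NADPH for 5 min at room temperature, then incubated with compound for 15 min. After 400 uM selenite was added, NADPH fluorescence (Ex 340/Em 450 nm) was followed for 8 min.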
Starred values were filed as active, the others as inactive; ? = inconclusive; · = no result given; [ ] = remark or other dose. Compounds with a hit are over-represented: about 5.9% of the library has one in this group of screens. Unless noted, calls follow the shape of the dose curve; as a rule, active = well fitted curve in the direction sought with a large enough effect; inconclusive = small, poorly fitted or top-dose-only effect, or another doubt; inactive = no such curve, though single readings can be large; an effect the other way counts as inactive or inconclusive. % is scaled to controls: 0 for no effect and ±100 for the full control effect.

SMILES	Coupling enz	RORgamma inh	GALK inhibitor	Gal4-VP16 FLuc	TrxR1 substrate	rTrxR1 inhibitor
O=c1[nH]c(O)c(/C=C2\C=Nc3ccccc32)[nH]1	-0.7	30.9%	0.5%	-7.1%	-0.6%	7.0%
O=C(CSc1n[nH]c(-c2ccccc2O)n1)N1CCCc2ccccc21	-3.9	11.2µM*	-2.5%	14.5%	-7.9%[57.1 µM]	2.1%[57.1 µM]
COc1ccc(-c2ccc(CCC(=O)O)o2)cc1	4.3	?	12.4%	-18.7%	11.5%[57.1 µM]	17.8µM*
COc1ccc(OCCCC(=O)OC(C)C(=O)Nc2ccc(C)cc2)cc1 (stereo not drawn)	·	·	·	·	-1.3%	10.9%
Cc1ccc2c(=O)cc(C(=O)Nc3sc4c(c3C(=O)NCC3CCCO3)CCC4)oc2c1 (stereo not drawn)	·	·	·	·	2.8%	11.5%
COc1ccc(OCC(=O)OCC(=O)NC2CCCCC2C)cc1 (stereo not drawn)	·	·	·	·	-9.9%	5.4%
COc1cc2c(=O)n(CC3CCCO3)c(=O)n(CC(=O)Nc3ccccc3)c2cc1OC (stereo not drawn)	3.7	12.0%	·	-5.0%	23.5%	8.7%
COc1cccc(OCCSc2nc(N)cc(N)n2)c1	0.8	7.94µM*	0.4%	6.31µM*	-9.6%	4.3%
O=[N+]([O-])c1cccc(NNS(=O)(=O)c2ccccc2F)c1	-30.3*	-1.1%	4.7%	6.3%	-1.0%	5.8%
c1ccc(Nc2nn[nH]n2)cc1	3.6	-8.6%	10.4%	1.0%	5.2%	1.3%
CCCn1c(C)cc(C(=O)CSc2nc3nc(C)cc(C)n3n2)c1C	4.0	?	-0.1%	-8.3%	1.7%	-3.0%
COc1ccc(C2=CC3=C(Br)C(=O)C(C)(OC(=O)c4cnc5ccccc5n4)C(=O)C3=CO2)cc1 (stereo not drawn)	1.8	19.4%	·	12.9%	·	·
Cc1ccc(-n2nc3cc(C)c(NC(=S)NC(=O)/C=C/c4ccco4)cc3n2)cc1	2.1	2.24µM*	2.6%	5.01µM*	9.7%[57.1 µM]	-30.0%
O=S(=O)(c1ccc(Br)cc1)N1CCOC12CCCCC2	-2.3	11.2%	-0.4%	-0.9%	9.0%[57.1 µM]	22.5%[57.1 µM]
Cc1ccc(-c2cc(C(=O)O)c3cc(Br)ccc3n2)o1	-6.0	-2.9%	0.0%	2.8%	90.0%	?
COc1ccc(NC(=O)C2CCN(c3ncnc4c3nc3n4CCCCC3)CC2)cc1Cl	7.6	-9.3%	-2.6%	-25.0%	8.0%	23.6%
C=CCc1cccc2cc(C(=O)Nc3cccc(C(=O)O)c3)c(=O)oc12	-0.8	-3.9%	0.4%	-1.5%	-10.4%	-6.8%
c1ccc(-c2nc(-n3ccnc3)nc(-n3ccnc3)n2)cc1	-50.9*	?	0.9%	4.5%	1.7%	11.9%
O=C1NC2c3c(I)sc(I)c3C(=O)C2O1 (stereo not drawn)	·	·	·	·	-2.0%	2.51µM*
Cc1onc(-c2ccccc2)c1C(=O)N/N=C/c1cc(Br)c(Br)o1	-10.5	7.08µM*	·	10µM*	-9.1%	5.2%
CCOC(=O)c1cnc2ccc(OCC)cc2c1NCCc1ccc(OC)c(OC)c1	·	·	·	·	51.5%	72.8%
COc1ccccc1NS(=O)(=O)c1c(C)nc2sccn2c1=O	0.1	18.1%	·	5.7%	-5.7%	7.8%
CCOC(=O)c1c(-c2ccc(C)o2)csc1NC(=S)NC(=O)c1cccs1	-5.2	1.41µM*	-2.0%	2.51µM*	-3.7%	-16.2%
COc1ccc(-n2nc3ccc(NS(C)(=O)=O)cc3n2)cc1Cl	-2.1	17.8%	0.3%	25.9%	18.2%[57.1 µM]	1.0%[57.1 µM]
O=C(c1cc(-c2ccc(Cl)cc2)on1)N1CCOCC1	4.0	10µM*	-0.5%	?	4.1%[57.1 µM]	7.9%
SMILES	Coupling enz	RORgamma inh	GALK inhibitor	Gal4-VP16 FLuc	TrxR1 substrate	rTrxR1 inhibitor
O=C(CSc1nc(-c2ccccc2)[nH]c1-c1ccccc1)Nc1ccc2c(c1)OCO2	·	·	·	·	5.4%	-5.5%
Oc1ccc(N=Cc2ccc(-c3cccs3)s2)cc1	-50.6*	-27.3%	4.9%	?	732.1%	266.1%
COc1ccc(/C=N/NC(N)=S)cc1	1.9	11.2µM*	-0.6%	?	-10.5%	-25.2%
CCCCC(=O)Nc1ccc(C(=O)NNC(=S)NC(=O)c2cccs2)cc1	8.3	7.94µM*	1.9%	8.91µM*	8.4%[57.1 µM]	-14.8%[57.1 µM]
CC(C)N(Cc1ccccc1)C(=S)NC(=O)C1(C)CC1(Cl)Cl (stereo not drawn)	-0.2	0.562µM*	-4.5%	2.51µM*	5.7%[57.1 µM]	-6.9%[57.1 µM]
O=C(Oc1ccc(Cl)c2cccnc12)N1CCCCC1	-3.5	10.8%	4.9%	6.9%	26.2%	2.9%

Screening data deposited in PubChem by National Center for Advancing Translational Sciences (NCATS).
